PubChem BioAssay (EPA / NIEHS)
Several values for one entry are separate records, joined by “and”; a condition that tells them apart may be missing. Identical values can stand only once. A structure can be active in one record and inactive in another. Activity calls are given as the source filed them. Rule for the calls: active = hit-call score of the fitted dose curve at least 0.9, where 1 is the maximum; inactive = score below 0.9.

Assays:
Details in all cases: mRNA level, 48 h; actives raise or lower the signal
[1] = read-out: Fatty Acid-Binding Protein 1 (FABP1), FABP1 (gene 2168); assay: LTEA_HepaRG_FABP1: Life Technologies and Expression Analysis (LTEA) Assay for Fatty Acid-Binding Protein 1 (FABP1) using HepaRG (AID 2283494)
Procedure, shortened: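 HepaRG, 48 h post-plating switched to serum-free induction medium, then dosed 48 h (duplicate, 8 pts, ≤100 uM, 0.5% DMSO). RNA → Fluidigm TaqMan qRT-PCR, FABP1 normed to ACTB/GAPDH/POLR2A. Bidirectional curve fit vs DMSO.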

[2] = read-out: Cytochrome P450 4A22 (Homo sapiens) (UniProt Q5TCH4); assay: LTEA_HepaRG_CYP4A22: Life Technologies and Expression Analysis (LTEA) Assay for Cytochrome P450 4A22 (CYP4A22) using HepaRG (AID 2283495)
Procedure, shortened: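 qRT-PCR of CYP4A22 mRNA (Fluidigm TaqMan, normalized to three housekeeping genes) after 48 h chemical exposure of HepaRG cells; 8-point half-log series, top 100 uM, 0.5% DMSO vehicle. Bidirectional curve fitting vs DMSO baseline.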

[3] = read-out: Cytochrome P450 7A1 (Homo sapiens) (UniProt P22680); assay: LTEA_HepaRG_CYP7A1: Life Technologies and Expression Analysis (LTEA) Assay for Cytochrome P450 7A1 (CYP7A1) using HepaRG (AID 2283496)
Procedure, shortened: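 HepaRG cells plated 48 h, then switched to serum-free induction medium and exposed in duplicate for 48 h to 8-point half-log series from 100 uM in 0.5% DMSO. CYP7A1 mRNA by qRT-PCR (TaqMan), normalized to ACTB/GAPDH/POLR2A; bidirectional fit versus DMSO.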

[4] = read-out: Glutathione S-Transferase (GSTA2), GSTA2 (gene 2939); assay: LTEA_HepaRG_GSTA2: Life Technologies and Expression Analysis (LTEA) Assay for Glutathione S-Transferase (GSTA2) using HepaRG (AID 2283497)
Procedure, shortened: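 HepaRG, 48 h dosing, 8-pt half-log CRC from 100 uM, 0.5% DMSO vehicle, n=2; RNA → Fluidigm TaqMan qRT-PCR; GSTA2 vs ACTB/GAPDH/POLR2A; gain/loss fit vs DMSO.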

[5] = read-out: Glutamate-cysteine ligase catalytic (GCLC), GCLC (gene 2729); assay: LTEA_HepaRG_GCLC: Life Technologies and Expression Analysis (LTEA) Assay for Glutamate-cysteine ligase catalytic (GCLC) using HepaRG (AID 2283498)
Procedure, shortened: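 Read-out is GCLC transcript level by Fluidigm-based TaqMan qRT-PCR, normalized to three housekeeping genes and fitted in both directions relative to 0.5% DMSO. Human HepaRG cells received chemicals for 48 h, up to 100 uM.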

[6] = read-out: growth arrest and DNA damage 45 (GADD45G), GADD45G (gene 10912); assay: LTEA_HepaRG_GADD45G: Life Technologies and Expression Analysis (LTEA) Assay for growth arrest and DNA damage 45 (GADD45G) using HepaRG (AID 2283499)
Procedure, shortened: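 Differentiated human HepaRG cells in serum-free induction medium were exposed for 48 h to 8 half-log concentrations up to 100 uM in 0.5% DMSO, in duplicate. GADD45G mRNA was measured by TaqMan qRT-PCR, normalised to ACTB, GAPDH and POLR2A, and fitted bidirectionally against DMSO.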

[7] = read-out: Glutamate-cysteine ligase regulatory (GCLM), GCLM (gene 2730); assay: LTEA_HepaRG_GCLM: Life Technologies and Expression Analysis (LTEA) Assay for Glutamate-cysteine ligase regulatory (GCLM) using HepaRG (AID 2283500)
Procedure, shortened: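 Cells were plated, cultured 48 h, switched to serum-free induction medium, then dosed in duplicate for 48 h at eight half-log concentrations up to 100 uM. RNA was then profiled by qRT-PCR; gain or loss versus DMSO was fitted.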

[8] = read-out: Glutathione S-transferase M3 (GSTM3), GSTM3 (gene 2947); assay: LTEA_HepaRG_GSTM3: Life Technologies and Expression Analysis (LTEA) Assay for Glutathione S-transferase M3 (GSTM3) using HepaRG (AID 2283501)
Procedure, shortened: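 Differentiated HepaRG cells in serum-free induction medium were exposed in duplicate for 48 h to 8 half-log concentrations up to 100 uM in 0.5% DMSO. GSTM3 mRNA was measured by TaqMan qRT-PCR, normalized to ACTB/GAPDH/POLR2A, and fitted bidirectionally versus DMSO.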

[9] = read-out: Heat shock 70 kDa protein 1 (HSPA1A), gene 3303; assay: LTEA_HepaRG_HSPA1A: Life Technologies and Expression Analysis (LTEA) Assay for Heat shock 70 kDa protein 1 (HSPA1A) using HepaRG (AID 2283502)
Procedure, shortened: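 Readout is HSPA1A transcript level by microfluidic qRT-PCR, normalized to three housekeeping genes and analysed for gain or loss of signal relative to 0.5% DMSO. Human HepaRG cultures received test chemicals for 48 h at up to 100 uM.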

Structure (SMILES)	AC50 [1]	outcome [1]	AC50 [2]	outcome [2]	AC50 [3]	outcome [3]	AC50 [4]	outcome [4]	outcome [5]	outcome [6]	outcome [7]	AC50 [8]	outcome [8]	outcome [9]	AC50 [9]	AC50 [6]	AC50 [7]	AC50 [5]
Oc1ccc(Cl)cc1Cc1ccccc1	50.5 µM (active)	inactive	91.8 µM (active)	inactive	76.1 µM (active)	inactive	80.5 µM (active) and 92.2 µM (active)	inactive	inactive	inactive	inactive	91.9 µM (active)	inactive	inactive				
N#Cc1c(Cl)c(Cl)c(Cl)c(C#N)c1Cl	77.7 µM (active)					inactive	34 µM (active)		inactive	inactive	inactive		inactive		17.3 µM (active)			
COP(=O)(OC)OC=C(Cl)Cl				inactive		inactive		inactive	inactive	inactive	inactive		inactive	inactive				
Cc1[nH]c(=O)n(C(C)(C)C)c(=O)c1Cl		inactive		inactive	18.8 µM (active)			inactive	inactive	inactive	inactive		inactive	inactive				
CCC(C)(C)C(=O)OC1=C(c2ccc(Cl)cc2Cl)C(=O)OC12CCCCC2		inactive		inactive		inactive		inactive	inactive	inactive	inactive		inactive	inactive				
C#CCN1C(=O)COc2cc(F)c(N3C(=O)C4=C(CCCC4)C3=O)cc21	25.4 µM (active)		16.1 µM (active)			inactive		inactive	inactive	inactive	inactive		inactive	inactive				
O=C(O)C(F)(F)C(F)(F)C(F)(F)C(F)(F)C(F)(F)C(F)(F)C(F)(F)F	11 µM (active) and 8 µM (active)		6.42 µM (active) and 5.96 µM (active)			inactive		inactive	inactive	inactive	inactive		inactive	inactive	50 µM (active)			
O=S1OCC2C(CO1)C1(Cl)C(Cl)=C(Cl)C2(Cl)C1(Cl)Cl (centres undefined)	43.6 µM (active)		60.4 µM (active)		40.4 µM (active)		79.7 µM (active)		inactive				inactive	inactive		88.6 µM (active)	50 µM (active)	
CC(C)OC(=O)Nc1cccc(Cl)c1		inactive		inactive		inactive		inactive	inactive	inactive	inactive		inactive	inactive				
CC[C@H](C)[C@H]1O[C@]2(C=C[C@@H]1C)C[C@@H]1C[C@@H](C/C=C(\C)[C@@H](O[C@H]3C[C@H](OC)[C@@H](O[C@H]4C[C@H](OC)[C@@H](O)[C@H](C)O4)[C@H](C)O3)[C@@H](C)/C=C/C=C3\CO[C@@H]4[C@H](O)C(C)=C[C@@H](C(=O)O1)[C@]34O)O2 (tested in a mixture with another compound)	8.68 µM (active)		10.2 µM (active)		15 µM (active)		7.88 µM (active)			inactive		9.57 µM (active)			44.2 µM (active)		7.66 µM (active)	7.09 µM (active)
O=[N+]([O-])/N=C1\NCCN1Cc1ccc(Cl)nc1	36 µM (active)			inactive	34.1 µM (active)		39.9 µM (active)			inactive	inactive		inactive		25 µM (active)			24.6 µM (active)
Clc1ccccc1-c1nnc(-c2ccccc2Cl)nn1	18.8 µM (active)			inactive	24 µM (active)			inactive		inactive			inactive	inactive			23 µM (active)	
C[C@H]1[C@H](c2ccc(Cl)cc2)SC(=O)N1C(=O)NC1CCCCC1	55.8 µM (active)		47.1 µM (active)		78.9 µM (active)		79.3 µM (active)						inactive	inactive		72.9 µM (active)	73.5 µM (active)	67.4 µM (active)
CNC(=O)CSP(=S)(OC)OC		inactive		inactive		inactive		inactive	inactive	inactive	inactive		inactive	inactive				
O=C1c2ccccc2C(=O)N1SC(Cl)(Cl)Cl		inactive		inactive		inactive		inactive	inactive	inactive	inactive		inactive	inactive				
N#CN		inactive		inactive		inactive		inactive	inactive	inactive	inactive		inactive	inactive				
CCOC1Oc2ccc(OS(C)(=O)=O)cc2C1(C)C (centres undefined)	63.7 µM (active)		62.6 µM (active)		85.6 µM (active)		82 µM (active)		inactive				inactive	inactive		78.3 µM (active)	81.8 µM (active)	
CC(C)N(C(=O)COc1nnc(C(F)(F)F)s1)c1ccc(F)cc1	23 µM (active)			inactive	24.7 µM (active)		50 µM (active)		inactive	inactive	inactive		inactive	inactive				
CNC(=O)Oc1cccc(N=CN(C)C)c1		inactive		inactive		inactive		inactive	inactive	inactive	inactive		inactive	inactive				
COP(=S)(OC)Oc1ccc(SC)c(C)c1		inactive		inactive		inactive		inactive	inactive	inactive			inactive	inactive			0.244 µM (active)	
CCC(C)(NC(=O)c1cc(Cl)c(C)c(Cl)c1)C(=O)CCl (centres undefined)	46.5 µM (active)		74.9 µM (active)		73.8 µM (active)		78.7 µM (active)		inactive	inactive	inactive	50.2 µM (active)			89.2 µM (active)			
CC1(c2ccc(Oc3ccccc3)cc2)OC(=O)N(Nc2ccccc2)C1=O (centres undefined)	18.7 µM (active)		9.55 µM (active)		12.3 µM (active)		24.5 µM (active)		inactive			50.2 µM (active)			80.5 µM (active)	12.3 µM (active)	9.75 µM (active)	
CCCN(CCC)c1c([N+](=O)[O-])cc(C(F)(F)F)cc1[N+](=O)[O-]		inactive		inactive		inactive		inactive	inactive	inactive	inactive		inactive	inactive				
CCN(CC)C(=O)SCc1ccc(Cl)cc1	15.4 µM (active)			inactive		inactive		inactive	inactive	inactive	inactive		inactive	inactive				
